Measured values taken from PubChem BioAssay (EPA / NIEHS).
Records with an inconclusive call do not appear. Calls of active or inactive are those of the source. The calls were made as follows: active = hit-call score of the fitted dose curve at least 0.9, where 1 is the maximum; inconclusive = response in the unintended direction; inactive = score below 0.9.

Test system: not listed separately
Assay: ACEA_ER_AUC_viability: ACEA Biosciences xCELLigence Real-Time Cell Analysis on Estrogen Receptor Agonism for Viability (AID 2283782);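 also: continuous compound exposure with impedance area under curve over 80 h; hit means loss of impedance signal meaning reduced cell growth or viability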
Outline: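 T47D cells preconditioned in phenol red-free RPMI with charcoal-stripped FBS, then dosed with 8-point 1:4 series from 100 uM (up to 0.5% DMSO). Impedance monitored up to ~80 h; area-under-curve loss versus DMSO taken as viability.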

| Compound | outcome | AC50 |
| --- | --- | --- |
| CC1=CC(C)C(C=O)CC1 (centres undefined) | inactive | – |
| Oc1ccc(/C=C/c2cc(O)cc(O)c2)cc1 | – | 20.6 µM (active) |
| O=C1c2ccccc2C(=O)c2cc(S(=O)(=O)O)ccc21 | inactive | – |
| CCc1cccc(C)c1N(C(=O)CS(=O)(=O)O)C(C)COC (centres undefined) | – | 50 µM (active) |
| C=CC(=O)OCCCCCCCCCC | inactive | – |
| CC(=O)CCC1=C(C)CCCC1(C)C | – | 81.5 µM (active) |
| CCC(C)C(=O)OCCc1ccccc1 (centres undefined) | inactive | – |
| C=CC(=O)OCC(C)OCC(C)OCC(C)OC(=O)C=C (centres undefined) | – | 21.3 µM (active) |
| O=C(O[C@@H]1Cc2c(O)cc(O)cc2O[C@@H]1c1cc(O)c(O)c(O)c1)c1cc(O)c(O)c(O)c1 | – | 61 µM (active) |
| CCC(C)C(=O)OC (centres undefined) | inactive | – |
| CC(C)=CCl | inactive | – |

Molecular target: AR (gene 367) (UniProt P10275)
Assay: ACEA_AR_agonist_80hr: ACEA Biosciences xCELLigence Real-Time Cell Analysis on Androgen Receptor Agonism for Proliferation (AID 2283783);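 also: hits increase impedance growth signal above DMSO baseline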
Outline: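 Proliferation of 22Rv1 prostate cancer cells tracked by electrical impedance, endpoint taken at 80 hours after dosing. Eight-point 1:4 dilutions from 100 uM maximum final, duplicate; testosterone and MG132 as positive controls, assay media as negative.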

Chain of AR (gene 367) (P10275 whole entry, looked up): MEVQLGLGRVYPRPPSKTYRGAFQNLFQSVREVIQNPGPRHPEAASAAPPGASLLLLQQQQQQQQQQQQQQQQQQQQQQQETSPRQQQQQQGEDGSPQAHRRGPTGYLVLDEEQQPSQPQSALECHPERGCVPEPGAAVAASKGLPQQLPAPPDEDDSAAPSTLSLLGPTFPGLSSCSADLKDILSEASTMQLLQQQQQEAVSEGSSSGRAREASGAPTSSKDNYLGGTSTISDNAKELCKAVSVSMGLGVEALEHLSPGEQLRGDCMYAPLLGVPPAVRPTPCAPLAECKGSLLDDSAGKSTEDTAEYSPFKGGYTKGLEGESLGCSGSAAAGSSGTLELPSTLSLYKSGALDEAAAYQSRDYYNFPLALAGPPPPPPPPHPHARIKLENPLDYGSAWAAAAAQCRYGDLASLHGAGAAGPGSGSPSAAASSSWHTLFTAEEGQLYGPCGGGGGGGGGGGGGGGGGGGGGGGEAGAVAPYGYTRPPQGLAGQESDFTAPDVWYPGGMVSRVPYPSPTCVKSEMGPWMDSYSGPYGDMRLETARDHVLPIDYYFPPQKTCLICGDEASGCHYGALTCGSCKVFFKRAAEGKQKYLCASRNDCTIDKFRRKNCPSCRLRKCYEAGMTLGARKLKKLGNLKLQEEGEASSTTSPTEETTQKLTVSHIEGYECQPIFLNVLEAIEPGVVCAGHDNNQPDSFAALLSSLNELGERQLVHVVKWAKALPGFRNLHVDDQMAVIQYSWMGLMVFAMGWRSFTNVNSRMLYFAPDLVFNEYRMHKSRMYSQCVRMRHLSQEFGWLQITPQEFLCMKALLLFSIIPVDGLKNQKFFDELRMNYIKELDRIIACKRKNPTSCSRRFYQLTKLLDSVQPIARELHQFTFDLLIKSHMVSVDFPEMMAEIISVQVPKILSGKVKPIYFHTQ

| Compound | outcome | AC50 |
| --- | --- | --- |
| C=C1C[C@H]2[C@@H]3C=C(C)C4=CC(=O)CC[C@]4(C)[C@H]3CC[C@]2(C)[C@@]1(OC(C)=O)C(C)=O | inactive | – |
| CCCCCC[C@@H](O)C/C=C\CCCCCCCC(=O)OCC(O)CO (some centres undefined) | inactive | – |
| Cc1ccc(C)c(OCCCC(C)(C)C(=O)O)c1 | inactive | – |
| COc1cc(O)c(C(=O)c2ccccc2)cc1S(=O)(=O)O | – | 0.0228 µM (active) |

Molecular target: AR (gene 367) (UniProt P10275)
Assay: ACEA_AR_antagonist_80hr: ACEA Biosciences xCELLigence Real-Time Cell Analysis on Androgen Receptor Antagonism for Proliferation (AID 2283787);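 also: 22Rv1 human prostate cancer cells with growth followed by electrical impedance; hits lower the impedance growth signal relative to DMSO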
Outline: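 22Rv1 cells in assay medium, growth tracked by electrical impedance; compounds eight-point 1:4 dilutions from 100 uM final, duplicate plates. Endpoint at 80 h; loss of signal versus DMSO.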

| Compound | AC50 | outcome |
| --- | --- | --- |
| C=C1C[C@H]2[C@@H]3C=C(C)C4=CC(=O)CC[C@]4(C)[C@H]3CC[C@]2(C)[C@@]1(OC(C)=O)C(C)=O | 0.152 µM (active) | – |
| CCCCCC[C@@H](O)C/C=C\CCCCCCCC(=O)OCC(O)CO (some centres undefined) | – | inactive |
| CCc1cccc(C)c1N | – | inactive |
| Cc1ccc(C)c(OCCCC(C)(C)C(=O)O)c1 | – | inactive |
